The record followed here is PubChem BioAssay AID1053128 (The Scripps Research Institute Molecular Screening Center, 2014).

Each structure is given as a SMILES string. A number with no mark means an inactive call. The rule behind the calls is not given here. Some results are limits rather than exact numbers.

A short description of the experiment: DD(E) peptide probe displacement potency, late-stage follow-up, counter-screen for fibrin DD(E)-Tn6 binding project, biochemical, fluorescence polarization, dose response (AID 1053128). The settings on record: Fluorescence polarization counterscreen, Tn6 peptide/DD(E) assay. (In general: A counterscreen serves to expose hits that act by an unwanted route or on another target.)
As to `Cc1cc2c(cc1S(=O)(=O)N1CCN(c3cccc(C)c3C)CC1)OCCN2C`, the IC50 – broadly, the concentration that inhibits the measured activity by half – is over 83.3 µM. Consider `CN1C(=O)NC(c2ccccc2[N+](=O)[O-])C2=C1CCCC2=O` (stereo not given), for which the IC50 is over 83.3 µM. Consider `CCn1c(CSc2n[nH]c(N)n2)nc2cc(C(=O)O)ccc21`, for which the IC50 was over 83.3 µM. In the case of `N#CC1=C(N)Oc2ccc3ccc(O)cc3c2C1c1ccsc1` (stereo not given) it was over 83.3 µM; in that of `O=C(O)CCCNc1cc(N2CCN(C(=O)c3ccco3)CC2)c2noc3c2c1C(=O)c1ccccc1-3`, over 83.3 µM; in that of `NS(=O)(=O)c1ccc(NS(=O)(=O)c2ccc(NC(=O)c3ccc(-c4ccccc4)cc3)cc2)cc1`, over 83.3 µM. In the case of `COc1ccc2ccccc2c1C(O)c1nccn1C` (stereo not given) it was over 83.3 µM; in that of `Cc1cc2cc(CNC(=O)c3ccc(S(=O)(=O)N4CCOCC4)cc3)ccc2n1C`, over 83.3 µM; in that of `Cc1cc2cc(CNS(=O)(=O)c3ccc4ccccc4c3)ccc2n1C`, over 83.3 µM. In the case of `Cc1cc(C)c(S(=O)(=O)NCCn2c(C)cc3ccccc32)c(C)c1` it was over 83.3 µM.
